SW480 rerep: inducers of DNA re-replication in SW480 colon cancer cells; SW480 DNA re-replication, Hoechst DNA content imaging, 48 h; Potency, µM (doses to about 46.1 µM), inactives show at the highest dose re-replication activation, usual class: activators; 1.8% of 340,000 active; also: % of control where 0% means no effect; nearly all actives have a fitted effect of over 55% in size
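Quantitative HTS format with DMSO vehicle controls; 48 hr drug incubation at 37 C, then 40 min Hoechst staining and scanning imager measurement at 405 nm excitation.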
KB-V1 cytotox: kills drug-selected multidrug resistant KB-V1 cells; KB-V1 MDR cells viability, CellTiter-Glo, 72 h; Potency, µM (doses to about 46.1 µM), hits mostly cytotoxic; 3.4% of 400,000 active; AID 1347076; also: % is scaled to controls: 0 for no effect and ±100 for the full control effect; nearly all actives have a fitted effect of over 60% in size
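Potencies derive from concentration-effect curves fitted to normalized luminescence (CellTiter-Glo) of KB-V1 cells treated for 72 h at 37 degrees C in phenol-red-free DMEM containing 10% FBS.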
HT1080 IDH1KD tx: toxicity to HT-1080 IDH1 knockdown cells (counter line); HT-1080 IDH1 knockdown viability, ATP luminescence, 48 h; Potency, µM (doses to about 46.1 µM), without a hit: at the top dose activity, negative = toxicity, usual class: cytotoxic; 2% of 360,000 active;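 also: 0% = DMSO wells and -100% = cell-free medium wells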
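% activity derives from luminescence (CellTiter-Glo), normalised to DMSO and no-cell wells. HT-1080-IDH1KD cells, 750/well, had 48 h compound exposure at 37 °C.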
MCF10A rereplic: DNA re-replication induction in MCF 10a cells | MCF 10A DNA re-replication, Hoechst nuclear intensity, 48 h | Potency, µM (top dose mostly 46.1 µM), without a hit: at the highest dose activity, positive = re-replication, hits mostly activators | 2.9% of 350,000 active; also: % of control where 0% means no effect; nearly all actives have a fitted effect of over 50% in size
HT1080NT lethal: kills 2HG-producing HT-1080-NT fibrosarcoma cells; HT-1080-NT fibrosarcoma viability, CellTiter-Glo ATP luminescence, 48 h; Potency, µM (top dose mostly 46.1 µM), inactives show at the highest dose activity, negative = less viability, actives largely listed as cytotoxic; 1.6% of 360,000 active; AID 686970;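 also: NT is the 2HG producing partner of a matched IDH1 knockdown line; 0% = DMSO-treated cells and -100% = media-only wells without cells; nearly all actives have a fitted effect of over 55% in size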
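Read-out is CellTiter-Glo luminescence after 10 minutes at room temperature, following 48 hours' compound treatment of HT-1080-NT cells (750 cells/well, RPMI, 5% FBS, 37 degrees C).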
KB-3-1 cytotox: KB-3-1 parental cell cytotoxicity; 1.4% of 400,000 active; Potency, µM (doses to about 46.1 µM), usual class: cytotoxic; AID 1347075; KB-3-1 viability, CellTiter-Glo ATP luminescence, 72 h; also: % is scaled to controls: 0 for no effect and ±100 for the full control effect; nearly all actives have a fitted effect of over 60% in size
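Screening of KB-3-1 cells (DMEM, 10% FBS, phenol-red free) ran from lowest to highest compound concentration; after 72 h at 37 °C viability was read luminescently and curves fitted.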
* marks the source's active call; other numbers are inactive results; i = inactive; ? = inconclusive; · = no result given; [ ] = remark or other dose. A selection: hits, their analogues and other compounds. The true share with any hit is near 8%. Calls follow the shape of the dose curve; as a rule, active = well fitted curve in the direction sought with a large enough effect; inconclusive = small, poorly fitted or top-dose-only effect, or another doubt; inactive = no such curve, though single readings can be large; an effect the other way counts as inactive or inconclusive. Potency is read from the fitted curve at half-maximal effect.

SMILES	SW480 rerep	KB-V1 cytotox	HT1080 IDH1KD tx	MCF10A rereplic	HT1080NT lethal	KB-3-1 cytotox
COc1ccc(C2C(C#N)=C(N)Oc3cc4c(cc32)OCO4)cc1 (centres undefined)	?	i	-23.4%	20.6µM*	-21.4%	i
COCCn1c(SCC(=O)NCCCN2CCCC2=O)nc2sc3c(c2c1=O)CCCC3	-1.4%	20.6µM*	-0.5%	5.5%	-3.5%	i
COC(=O)C(CCSC)NC(=O)c1cc2c(n(-c3ccc(Cl)cc3)c1=O)CCCC2=O (centres undefined)	·	i	·	·	·	i
COc1ccc(-c2cc(C(F)(F)F)nc(SCC(=O)N3CCCCC3)n2)cc1	·	i	·	·	·	i
CCc1ccc(/C=C(/C#N)c2nc(-c3ccc(C)cc3)cs2)cc1	·	?	·	·	·	i
CCCOc1ccc2c3c(c(=O)oc2c1OCCC)CCCC3	-0.3%	i	-27.6%	3.6%	-11.4%	i
Cc1cccc(C(=O)Nc2ccc(N3CCN(c4ccc(C(F)(F)F)cn4)CC3)nc2)c1	-8.4%	i	7.9%	-3.3%	-6.0%	i
CN(C)CCOC(=O)c1ccc2[nH]c3c(c2c1)CSCC3	7.31µM*	i	16.3%	-12.7%	22.3%	i
COc1ccc(CN2CCc3nc(N4CCN(c5ccc(F)cc5)CC4)ncc3C2)c(OC)c1OC	·	?	·	·	·	i
COc1cccc(/C=N/NC(=O)C(=O)Nc2ccccc2OC(F)(F)C(F)F)c1O	?	?	?	?	?	9.2µM*
CCOCc1cnc(C)nc1NCC(=O)c1c(C)[nH]c2ccccc12	0.6%	i	-9.2%	16.7%	-6.1%	23.1µM*
CSc1nc(-c2ccccc2)c(-c2ccccc2)[nH]1	?	11.6µM*	-17.4%	?	-10.2%	?
COc1ccc(-c2cc(C(=O)NNC(=O)c3csc(N4CCOCC4)n3)c3ccccc3n2)cc1OC	-385.1%	i	-14.1%	?	-13.2%	i
COc1cccc(C2=NS(=O)(=O)N(C)C(C(=O)Nc3ccccc3SC)=C2)c1	·	i	·	·	·	i
O=C(Nc1cccc(-c2ccc(F)cc2)c1)C1CCCN(Cc2cccnc2)C1 (centres undefined)	3.1%	?	18.4µM*	?	?	i
O=C(Nc1cccc(O)c1)c1ccc(C(F)(F)F)cc1	-147.5%	i	-2.4%	3.1%	-20.4%	i
CCN(CC)c1nc(N)c2c(N)nc3c(c2c1C#N)CC(c1ccccc1)O3 (centres undefined)	?	20.6µM*	?	20.6µM*	-27.6%	i
Cc1cccc(C(=O)NNC(=O)c2cc3cc4ccccc4nc3s2)c1	?	i	20.6µM*	3.6%	?	i
COc1ccc(CCn2c(N)c(C(=O)NCc3ccco3)c3nc4ccccc4nc32)cc1	?	6.51µM*	?	?	?	7.31µM*
CCc1ccc2c(c1)/C(=C/C(=O)c1cccs1)C(=O)N2	9.2µM*	?	?	?	?	?
O=S(=O)(Nc1cc(F)ccc1F)c1ccc2[nH]c3c(c2c1)CCCCC3	·	i	·	·	·	i
N#Cc1ccc(-c2csc(NNC(=O)c3ccc(Br)cc3)n2)cc1	5.17µM*	i	5.17µM*	?	8.2µM*	i
COc1ccc2nc(SCC(=O)N3CCCCCC3)c(C#N)cc2c1	2.8%	?	4.5%	?	1.5%	i

Screening data as filed in PubChem BioAssay.
